PubChem BioAssay (NCATS)
Results filed as inconclusive are left out. Active and inactive are the calls of the source. The call rests on the fitted dose curve; in most records, active means well fitted curve in the direction sought with a large enough effect; inconclusive means small, poorly fitted or top-dose-only effect, or another doubt; inactive means no such curve, though single readings can be large; an effect the other way counts as inactive or inconclusive.

Legend:
[1] = target: ATP-dependent 6-phosphofructokinase (Trypanosoma brucei brucei) (UniProt O15648); assay: qHTS Assay to Find Inhibitors of T. brucei phosphofructokinase: hit validation (AID 492961);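 further: luminescence reports ADP formed as PFK phosphorylates fructose-6-phosphate with ATP; on the % scale 0 is the no-effect control and ±100 the full control effect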
Chain of ATP-dependent 6-phosphofructokinase (Trypanosoma brucei brucei) (O15648 whole entry, looked up): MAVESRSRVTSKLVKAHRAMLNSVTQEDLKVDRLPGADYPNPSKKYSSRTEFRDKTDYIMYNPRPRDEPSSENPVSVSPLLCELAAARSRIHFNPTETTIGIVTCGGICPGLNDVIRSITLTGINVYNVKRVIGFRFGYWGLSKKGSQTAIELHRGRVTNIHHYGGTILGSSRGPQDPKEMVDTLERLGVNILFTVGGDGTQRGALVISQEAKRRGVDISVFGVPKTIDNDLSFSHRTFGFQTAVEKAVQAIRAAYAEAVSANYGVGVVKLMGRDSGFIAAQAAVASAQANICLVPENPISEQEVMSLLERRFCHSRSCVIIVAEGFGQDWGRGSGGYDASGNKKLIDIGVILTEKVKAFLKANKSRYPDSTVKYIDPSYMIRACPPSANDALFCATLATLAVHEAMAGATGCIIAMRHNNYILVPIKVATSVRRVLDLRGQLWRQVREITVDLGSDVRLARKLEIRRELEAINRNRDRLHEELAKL
How it was run: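 Compounds titrated; %activity normalized to 0x and 1x enzyme controls, curve-fitted. Readout: ADP-Glo luminescence after 45 min room-temperature reaction of 1.25 nM PFK, 0.1 mM ATP, 0.5 mM F6P, pH 8.0.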

[2] = target: Luciferin 4-monooxygenase (Photinus pyralis) (UniProt P08659); assay: Biochemical firefly luciferase enzyme assay for NPC (AID 624030);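 further: purified P. pyralis luciferase at 10 nM with luciferin and ATP substrate; 0% = DMSO and -100% = full luciferase inhibition by PTC124 control; nearly all actives have a fitted effect of over 70% in size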
Chain of Luciferin 4-monooxygenase (Photinus pyralis) (P08659 whole entry, looked up): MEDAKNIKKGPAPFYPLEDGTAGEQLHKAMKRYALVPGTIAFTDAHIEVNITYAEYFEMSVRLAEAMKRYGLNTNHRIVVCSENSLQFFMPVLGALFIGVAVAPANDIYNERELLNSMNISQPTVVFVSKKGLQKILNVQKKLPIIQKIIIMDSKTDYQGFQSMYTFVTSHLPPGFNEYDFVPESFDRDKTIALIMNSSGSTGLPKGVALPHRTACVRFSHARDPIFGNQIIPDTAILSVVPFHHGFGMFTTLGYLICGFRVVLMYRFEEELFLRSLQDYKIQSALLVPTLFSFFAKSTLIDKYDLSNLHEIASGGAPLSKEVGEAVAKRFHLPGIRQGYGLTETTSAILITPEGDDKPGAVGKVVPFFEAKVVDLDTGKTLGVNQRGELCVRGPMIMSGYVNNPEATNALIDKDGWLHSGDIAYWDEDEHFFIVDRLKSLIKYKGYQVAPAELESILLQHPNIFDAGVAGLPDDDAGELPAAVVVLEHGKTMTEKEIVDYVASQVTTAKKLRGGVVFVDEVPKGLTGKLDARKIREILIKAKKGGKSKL
How it was run: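 Purified P. pyralis luciferase at 10 nM in 50 mM Tris Acetate (final), luminescence read within 5 minutes of enzyme addition to compounds. Activity normalised to PTC124 versus DMSO; concentration-response curves classed by r2, magnitude and activity.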

[3] = qHTS profiling for inhibitors of Plasmodium falciparum proliferation (AID 504749);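 further: 0% = DMSO vehicle and full inhibition = artemisinin control; nearly all actives have a fitted effect of over 60% in size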; conditions: P. falciparum in erythrocytes, SYBR Green DNA, 72 h, at 28.7 µM (top of the series)
How it was run: (§1)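 Each compound contacts P. falciparum-infected red blood cells for 72 h at 37 C; lysis buffer (Tris, EDTA, saponin, Triton X, SYBR Green I) is added and fluorescence measured next morning; values normalized to controls.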

CP185 = assay: as above; conditions: P. falciparum in erythrocytes, SYBR Green DNA, 72 h; series mostly up to 28.7 µM
How it was run: as §1

CP192 = assay: as above; conditions: P. falciparum in erythrocytes, SYBR Green DNA, 72 h; series mostly up to 28.7 µM
How it was run: as §1

CP211 = assay: as above; conditions: P. falciparum in erythrocytes, SYBR Green DNA, 72 h; series mostly up to 28.7 µM
How it was run: as §1

CP238 = assay: as above; conditions: P. falciparum in erythrocytes, SYBR Green DNA, 72 h; series mostly up to 28.7 µM
How it was run: as §1

CP252 = assay: as above; conditions: P. falciparum in erythrocytes, SYBR Green DNA, 72 h; series mostly up to 28.7 µM
How it was run: as §1

CP262 = assay: as above; conditions: P. falciparum in erythrocytes, SYBR Green DNA, 72 h; series mostly up to 28.7 µM
How it was run: as §1

CP265 = assay: as above; conditions: P. falciparum in erythrocytes, SYBR Green DNA, 72 h; series mostly up to 28.7 µM
How it was run: as §1

CP269 = assay: as above; conditions: P. falciparum in erythrocytes, SYBR Green DNA, 72 h; series mostly up to 28.7 µM
How it was run: as §1

CP286 = assay: as above; conditions: P. falciparum in erythrocytes, SYBR Green DNA, 72 h; series mostly up to 28.7 µM
How it was run: as §1

CP315 = assay: as above; conditions: P. falciparum in erythrocytes, SYBR Green DNA, 72 h; series mostly up to 28.7 µM
How it was run: as §1

CP329 = assay: as above; conditions: P. falciparum in erythrocytes, SYBR Green DNA, 72 h; series mostly up to 28.7 µM
How it was run: as §1

DFO2036 = assay: as above; conditions: P. falciparum in erythrocytes, SYBR Green DNA, 72 h; series mostly up to 28.7 µM
How it was run: as §1

Dd2 = assay: as above; conditions: P. falciparum in erythrocytes, SYBR Green DNA, 72 h; series mostly up to 28.7 µM
How it was run: as §1

ECU = assay: as above; conditions: P. falciparum in erythrocytes, SYBR Green DNA, 72 h; series mostly up to 28.7 µM
How it was run: as §1

FAB9 = assay: as above; conditions: P. falciparum in erythrocytes, SYBR Green DNA, 72 h; series mostly up to 28.7 µM
How it was run: as §1

JCK = assay: as above; conditions: P. falciparum in erythrocytes, SYBR Green DNA, 72 h; series mostly up to 28.7 µM
How it was run: as §1

N140 = assay: as above; conditions: P. falciparum in erythrocytes, SYBR Green DNA, 72 h; series mostly up to 28.7 µM
How it was run: as §1

CC1OC(OCC2OC(Oc3c(-c4ccc(OCCO)c(OCCO)c4)oc4cc(OCCO)cc(O)c4c3=O)C(O)C(O)C2O)[C@@H](O)C(O)C1O (some centres undefined)
inactive: Potency [1] | Potency [2] | activity, negative = inhibition ([3]; parasite line A) -11% | activity, negative = inhibition ([3]; parasite line B) 4.27% | Potency (CP185) | Potency (CP192) | Potency (CP211) | Potency (CP238) | Potency (CP252) | Potency (CP262) | Potency (CP265) | Potency (CP269) | Potency (CP286) | Potency (CP315) | Potency (CP329) | Potency (DFO2036) | Potency (Dd2) | Potency (ECU) | Potency (FAB9) | Potency (JCK) | Potency (N140)

CC1OC(OC2CCC3(C)C(CCC4C3CC(O)C3(C)C(C5=CC(=O)OC5)CCC43O)C2)CC(O)C1OC1CC(O)C(OC2CC(O)C(OC3OC(CO)C(O)C(O)C3O)C(C)O2)C(C)O1 (centres undefined)
inactive: Potency [1] | Potency [2] | activity, negative = inhibition ([3]; parasite line A) 13.2% | activity, negative = inhibition ([3]; parasite line B) -5.12% | Potency (CP185) | Potency (CP192) | Potency (CP211) | Potency (CP238) | Potency (CP252) | Potency (CP262) | Potency (CP265) | Potency (CP269) | Potency (CP286) | Potency (CP315) | Potency (CP329) | Potency (DFO2036) | Potency (Dd2) | Potency (ECU) | Potency (FAB9) | Potency (JCK) | Potency (N140)

CCCCCCCCCCCCCCCC(=O)OC[C@H](O)[C@H]1OC[C@@H](O)[C@@H]1O
inactive: Potency [1] | Potency [2] | activity, negative = inhibition ([3]; parasite line A) -0.407% | activity, negative = inhibition ([3]; parasite line B) -6.82% | Potency (CP185) | Potency (CP192) | Potency (CP211) | Potency (CP238) | Potency (CP252) | Potency (CP262) | Potency (CP265) | Potency (CP269) | Potency (CP286) | Potency (CP315) | Potency (CP329) | Potency (DFO2036) | Potency (Dd2) | Potency (ECU) | Potency (FAB9) | Potency (JCK) | Potency (N140)

CO/N=C(/C(=O)N[C@@H]1C(=O)N2C(C(=O)O)=C(CSC(=O)c3ccco3)CSC12)c1csc(N)n1 (some centres undefined)
inactive: Potency [1] | Potency [2] | activity, negative = inhibition ([3]; parasite line A) 2.76% | activity, negative = inhibition ([3]; parasite line B) 0.141% | Potency (CP185) | Potency (CP192) | Potency (CP211) | Potency (CP238) | Potency (CP252) | Potency (CP262) | Potency (CP265) | Potency (CP269) | Potency (CP286) | Potency (CP315) | Potency (CP329) | Potency (DFO2036) | Potency (Dd2) | Potency (ECU) | Potency (FAB9) | Potency (JCK) | Potency (N140)
